# Assay results published in PubChem BioAssay AID686978 (National Center for Advancing Translational Sciences (NCATS), 2013).
# The whole screen tested about 420,000 compounds, of which about 64,000 (15%) were called active. Inconclusive results (about 27%) are left out. Calls follow the shape of the dose curve; as a rule, active = well fitted inhibition curve with a large enough effect; inconclusive = small, poorly fitted or top-dose-only effect; inactive = flat fitted curve, though single readings scatter. The list is a sample of the results.
# Assay: qHTS for Inhibitors of human tyrosyl-DNA phosphodiesterase 1 (TDP1): qHTS in cells in absence of CPT; also: nearly all actives have a fitted effect of over 55% in size
# Settings: DT40 Tdp1-/- hTDP1 cells, no CPT, ATP luminescence, 48 h; activity change, negative = growth inhibition: at 46.2 µM (top of the series)
# Procedure, shortened: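 Seeded 400 DT40-hTDP1 cells/well (vehicle DMSO, no 20 nM CPT); pinned compounds; ≥48 hr at 37 °C; CellTiter-Glo luminescence as viability measure.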
# % is scaled to controls: 0 for no effect and ±100 for the full control effect; potency is read from the fitted curve at half-maximal effect.
Compound,"activity change, negative = growth inhibition",Potency
Cc1ccccc1OCCC(=O)OCC(=O)NCCc1ccc(S(N)(=O)=O)cc1,10.2% (inactive),
N[C@@H](Cc1ccccc1)C(=O)N1CCOCC1,14.3% (inactive),
CCOc1ccc(OCC)c(Nc2nc3ccccc3n3nnnc23)c1,-5.32% (inactive),
Cc1cc(/C=C2\SC(=Nc3ccc(N4CCOCC4)cc3)N(C)C2=O)c(C)n1-c1cccnc1,-20.8% (inactive),
CCc1nnc(SCc2cccc(F)c2)nc1CC,-0.858% (inactive),
Cc1cc(Nc2ccccc2)n(C(=O)c2ccc(N)cc2)n1,-5.11% (inactive),
Cc1ccc(C(=O)NNC(=O)c2cccs2)cc1,-20% (inactive),
CC(NC(=O)Nc1ccccc1)c1ccccc1 (centres undefined),-10% (inactive),
COc1cc(COCC(O)CN2CCN(Cc3ccc4c(c3)OCO4)CC2)cc(OC)c1OC (centres undefined),1.82% (inactive),
CCOC(=O)c1ccc(COC(=O)c2cc(=O)[nH]c3ccccc23)o1,5.73% (inactive),
CCOc1ccc(NC(=S)N2CCCCCC2)cc1,8.01% (inactive),
Cc1nnc(SCCCn2c(N3CCCCC3)nc3c2c(=O)[nH]c(=O)n3C)s1,-19.1% (inactive),
NC(=O)CSC1=Nc2ccccc2C2=NC(CCC(=O)NCc3ccc(F)cc3)C(=O)N12 (centres undefined),-4.51% (inactive),
O=C(Nc1ccc2nc(SCC(=O)N3CCCc4ccccc43)sc2c1)c1ccc(Cl)cc1,,5.8 µM (active)
CC(C)Nc1nnc(SC(C)C(=O)N(C)C2CCCCC2)s1 (centres undefined),-20.8% (inactive),
Cc1nnc(SCC(=O)NCc2ccccc2)s1,2.12% (inactive),
O=C(Oc1ccc2c(c1)CCC2)N1CCOCC1,-7.1% (inactive),
CCC(=O)N1CCc2cc(S(=O)(=O)NC(C(=O)N3CCc4ccccc4C3)C(C)C)ccc21 (centres undefined),-0.707% (inactive),
Cc1nc2ccccc2c(=O)n1-c1ccc(NS(=O)(=O)c2ccc(F)cc2F)cc1,-14.2% (inactive),
CCn1nc(C)c(NC(=O)/C=C/c2ccc(OC)c(COc3ccc(Br)cc3)c2)c1C,,20.6 µM (active)
CCOC(=O)C1CCc2nc3ccccc3c(=O)n21 (centres undefined),-7% (inactive),
O=C(NCc1ccc(Cl)cc1)C1CCN(S(=O)(=O)c2cccs2)CC1,,23.1 µM (active)
Cc1cccc(-c2nnc(SCC(=O)O)n2Cc2ccccc2)c1,4.53% (inactive),
CC(C)CCNC(=O)CC1C(=O)N(Cc2ccccc2)C(C)c2nc3ccccc3n21 (centres undefined),-18.9% (inactive),
COc1ccc(/C=C2\SC(=S)N(CCCC(=O)NC3CCCC3)C2=O)cc1OC,,16.4 µM (active)

Compound,"activity change, negative = growth inhibition",Potency
COC(=O)CCNC(=O)c1ccc2[nH]c(C)c(C)c2c1,-9.72% (inactive),
CCOc1cc2[nH]c(=S)n(CCN3CCCCC3C)c(=O)c2cc1OCC (centres undefined),-22.3% (inactive),
CCC(c1nnnn1Cc1ccco1)N(Cc1cc2cc(OC)ccc2[nH]c1=O)C1CCCCC1 (centres undefined),,23.1 µM (active)
CCOc1cc(N2CCOCC2)c(OCC)cc1NC(=O)COc1cccc(Cl)c1,,2.59 µM (active)
CCn1cc(C(=O)N2CCN(Cc3ccc4c(c3)OCO4)CC2)c2cc(OC)c(OC)cc2c1=O,-20.4% (inactive),
O=C(Nc1ccc(S(=O)(=O)Nc2ncccn2)cc1)C12CC3CC(CC(C3)C1)C2,3.99% (inactive),
CSc1cccc(NC(=O)CSc2ccccc2)c1,-17.1% (inactive),
Cc1cc(C)n2nc(C(=O)N3CCN(Cc4ccc5c(c4)OCO5)CC3)nc2n1,-14.8% (inactive),
Cc1ccccc1CN1C[C@@H]2C[C@@H](c3ccc4nsnc4c3)N3CCC[C@@]23C1=O,,20.6 µM (active)
COc1ccc(C(=NN)c2ccc(OC)cc2)cc1,-24.3% (inactive),
Cc1ccc(C(=O)NNC(=O)CSc2nnc3ccccn23)cc1,-0.0604% (inactive),
CCOC(=O)c1nc(C)n(-c2ccc(Cl)cc2Cl)n1,-12.1% (inactive),
Fc1ccc(COc2ccc(-c3nnco3)cc2)cc1,-10.2% (inactive),
CCN1CCN(C(=O)CSc2ccc(C)cc2)CC1,-13.9% (inactive),
Cc1nc(N2CCOCC2)sc1C(=O)NN,-0.716% (inactive),
CCn1c(CNC(=O)c2ccc(OC)c(OC)c2)nnc1SCC(=O)Nc1ccccc1,15.1% (inactive),
O=C(CCN1CCCCC1)N=Nc1c(O)[nH]c2ccccc12,,23.1 µM (active)
Cc1ccn2c(=O)nc(SCC(=O)NCc3ccc4c(c3)OCO4)nc2c1,,inactive
CCC1(C)Cc2c(sc3nc(SC)[nH]c(=O)c23)CO1 (centres undefined),-2.82% (inactive),
O=C(NCCc1ccccc1)C(=O)NCC1OCCN1S(=O)(=O)c1cccs1 (centres undefined),-12% (inactive),
Cc1nc(Cl)c2oc3ccccc3c2n1,10.8% (inactive),
Cc1ccc(OCCCn2c(=O)oc3ccccc32)cc1,11.2% (inactive),
CC1=C(C(=O)N2CCOCC2)CC(CC(=O)NCc2cccc3ccccc23)C(=O)N1CCC1=CCCCC1 (centres undefined),-28.7% (inactive),
CC(C)(O)C1=C[N+](=O)CC=C1,-3.03% (inactive),
COc1ccc(F)cc1S(=O)(=O)N1CCCCC1,-12.5% (inactive),

Compound,"activity change, negative = growth inhibition",Potency
CCOc1ccc(C(=O)NCC(=O)N2CCCCCCC2)cc1OCC,0.068% (inactive),
O=C(Nc1nnc(C2CC2)s1)C1=NN(C2CCS(=O)(=O)C2)C(=O)CC1 (centres undefined),12.2% (inactive),
COc1ccc(OC)c(S(=O)(=O)n2c([N+](=O)[O-])cnc2C)c1,6.38% (inactive),
CCN(C(=O)Cc1c(C(=O)O)n(CC)c2ccccc12)c1ccccc1C,-6.5% (inactive),
OCCNc1nc2ccccc2n1-c1ncnc2sc3c(c12)CCC3,,20.6 µM (active)
Cc1ccc(S(=O)(=O)N(C)C)cc1NC(=O)c1n[nH]c(=O)c2ccccc12,,23.1 µM (active)
COc1cc(Br)cc2cc(S(=O)(=O)c3ccccc3)c(=O)oc12,,inactive
CCOC(=O)c1c(-c2ccc(C)cc2C)csc1NC(=O)CSc1nnnn1C,,20.6 µM (active)
COc1ccc(OC)c(NC(=O)CN2CCN(C(=O)c3ccco3)CC2)c1,-22.3% (inactive),
O=C(Nc1ccc2oc(-c3ccc4ccccc4c3)nc2c1)c1cccs1,,23.1 µM (active)
COc1ccc(C(=O)COC(=O)c2ccc([N+](=O)[O-])s2)cc1OC,-8.4% (inactive),
CCC1S/C(=N/N=C/c2ccco2)NC1=O (centres undefined),-3.68% (inactive),
Cc1ccc(S(=O)(=O)CCC(=O)OCC(=O)N(C)Cc2ccccc2)cc1,-3.82% (inactive),
CC(C)(C)N1C(=O)c2c(C(=O)OCc3ccccc3)[nH]c(-c3ccccc3)c2C1=O,-7.09% (inactive),
COc1ccccc1CNC(=O)CN1CCC(n2cnc3cc(F)ccc32)CC1,-29.6% (inactive),
O=C(Nc1ccn(Cc2ccccc2)n1)c1cccc(F)c1,-29.1% (inactive),
CSc1ccc(NC(=O)N2CC(C)OC(C)C2)cc1 (centres undefined),-12.9% (inactive),
O=C(CSc1ncccn1)N1CCCC1,-10.3% (inactive),
CC1CCCCC1NC(=O)COC(=O)Cc1ccc(Br)cc1 (centres undefined),2.5% (inactive),
Cc1cccc(C)c1-n1c(C)cc(/C=C2\C(=O)NN(c3ccccc3)C2=O)c1C,-29.2% (inactive),
Cc1onc(C(=O)NN)c1C(=O)N1CCN(C(c2ccccc2)c2ccccc2)CC1,-18.3% (inactive),
CCCCNC(=O)Nc1c(C)cc(SC#N)cc1C,,8.2 µM (active)
CCC(C)c1ccccc1N1CC(C(=O)N2CCN(S(=O)(=O)c3ccc(F)cc3)CC2)CC1=O (centres undefined),-24.6% (inactive),
O=C(/C=C/c1ccc(Cl)cc1)Nc1ccc(S(=O)(=O)Nc2ncccn2)cc1,0.921% (inactive),
COc1ccc(-n2c(C)cc(C(=O)CN3C(=O)NC4(CCc5ccccc54)C3=O)c2C)cc1 (centres undefined),,18.4 µM (active)

Compound,"activity change, negative = growth inhibition",Potency
Cc1nc2cc(NC(=O)NC3CC3)ccc2n1C,3.34% (inactive),
COc1cc2c(cc1OC)C(/C=C/c1ccco1)=NCC2,,13 µM (active)
O=C(COC(=O)c1ncc(Cl)c(Cl)c1Cl)NCc1cccs1,9.23% (inactive),
CS(=O)(=O)N1CCCC(C(=O)Nc2ccccc2C(F)(F)F)C1 (centres undefined),-7.79% (inactive),
O=C(Cc1c(O)c2ccccc2[nH]c1=O)NCc1ccccc1,-9.23% (inactive),
N#C/C=C/N1CCN(Cc2ccc3c(c2)OCO3)CC1,-14.4% (inactive),
Cc1cc([N+](=O)[O-])c(N2CCC[C@@H]2C(=O)O)c([N+](=O)[O-])c1,-16.3% (inactive),
CC/C(=N\NC(=O)c1c(C)nc2ccccn12)c1ccc(Cl)cc1,-28.9% (inactive),
CCCN(CC(=O)Nc1ccccc1C)C(=O)c1ccc(OCC(=O)N2CCOCC2)c(OCC)c1,-3.18% (inactive),
CC1(C)NC(=O)N(CC(=O)N2CCN(S(=O)(=O)c3ccccc3F)CC2)C1=O,3.77% (inactive),
CCOC(=O)c1c(S(=O)(=O)NCC(=O)Nc2ccc(C)cc2)c(C)n(C)c1C,8.47% (inactive),
O=C(CCS(=O)(=O)c1cccc2nonc12)NCCc1ccccc1Cl,-17.1% (inactive),
Cc1nnc(SCC(=O)N2CCc3ccccc3C2)s1,-19% (inactive),
C[C@@H](NC(=O)OC(C)(C)C)c1nnc(S(=O)(=O)Cc2ccccc2)o1,,1.03 µM (active)
O=C(CSc1nnc(-c2ccccc2)o1)N1CCOCC1,-12.2% (inactive),
Cc1c(NC(=O)c2coc(=O)c(Br)c2)c(=O)n(-c2ccccc2)n1C,,4.11 µM (active)
COC(=O)Cc1csc(Nc2c(C)n(C)n(-c3ccccc3)c2=O)n1,0.65% (inactive),
CCC(=O)Nc1sc(C(=O)N2CCCCC2)c(C)c1C#N,3.68% (inactive),
CCCN(CCC)CCCNC(=O)CNC(=O)c1nn(-c2ccc(OC)cc2)c(=O)c2ccccc12,-16.3% (inactive),
Cc1c(C)n(Cc2ccc(Cl)cc2)c2ccc(C(=O)N3CCN(c4ccccc4F)CC3)cc12,,23.1 µM (active)
O=C(CCC(=O)N1CC2CCCN2c2ccccc21)NCc1ccccc1Cl (centres undefined),,16.4 µM (active)
COc1ccc(/C=C(/NC(=O)c2ccccc2)C(=O)Nc2cccc(C(=O)O)c2)cc1,4.78% (inactive),
CC(=O)Nc1ccc(/C=N/Nc2ccc(C(=O)c3c(C)cc4ccccn34)cc2[N+](=O)[O-])cc1,,11.6 µM (active)
CC(C(=O)O)N1C(=O)c2cccc3cccc1c23 (centres undefined),-21.4% (inactive),
